The source made the active and inactive calls. Rule for the calls: active = hit-call score of the fitted dose curve at least 0.9, where 1 is the maximum; inactive = score below 0.9.

The term AC50 denotes the concentration at which the activity in the assay is half-maximal.

The experiment is described as follows: ATG_NF_kB_CIS: Attagene CIS-FACTORIAL HepG2 Assay for human Nuclear Factor Kappa B (NF-kB) (AID 2282991). Conditions: HepG2 Attagene cis-factorial NF-kB reporter mRNA; actives raise or lower the signal. As for the experimental part: ATG_CIS is a cell-based, multiplexed-readout assay that uses HepG2, a human liver cell line, with measurements taken at 24 hours after chemical dosing in a 24-well plate.ATG_NF_kB_CIS is one of 52 assay component(s) measured or calculated from the ATG_CIS assay. It is designed to make measurements of mRNA induction, a form of inducible reporter, as detected with fluorescence intensity signals by Reverse transcription polymerase chain reaction (RT-PCR) and Capillary electrophoresis technology.Data from the assay component ATG_NF_kB_CIS was analyzed into 1 assay endpoint. This assay endpoint, ATG_NF_kB_CIS, was analyzed with bidirectional fitting relative to DMSO as the negative control and baseline of activity. Using a type of inducible reporter, measures of mRNA for gain or loss-of-signal activity can be used to understand the reporter gene at the transcription factor-level as they relate to the gene NFKB1. Furthermore, this assay endpoint can be referred to as a primary readout, because this assay has produced multiple assay endpoints where this one serves a reporter gene function. To generalize the intended target to other relatable targets, this assay endpoint is annotated to the dna binding intended target family, where the subfamily is NF-kappa B.
Human liver HepG2 cells are transiently transfected with multiple reporter transcription units (MRTUs) in 6-well plates using FuGene 6 reagent (Roche; 3 ml FuGene/1 mg DNA). The MRTU constructs are regulated by a cis-regulating element (promoter). […] A major difference between the CIS and TRANS system is that in CIS activities of endogenous TFs are measured, whereas the TRANS assay evaluates changes in activities of exogenous, chimeric NR-Gal4 proteins. […] At the end of 24 hour incubation, total RNA was isolated using TriZol reagent (Invitrogen). The isolated RNA is then reverse-transcribed using oligo(dT) primer and Mo-MLV reverse transcriptase (Invitrogen) with DNAse I (Ambion) treatment for 30 min. The one-tenth of the produced cDNA was amplified by PCR using Taq DNA polymerase (Invitrogen) and two reporter sequence-specific primers. The PCR products were fluorescently labeled by primer extension with 6-arboxyfluorescein (6-FAM) 5'-labeled reporter sequence-specific primer (2 min at 95 C, 20 s at 68 C and 10 min at 72 C) and these products were digested with 5U of HpaI (New England Biolabs) for 2h at 37 C. The fragments were purified using Qiaquick PCR columns (Qiagen), analyzed on an ABI 3130xL genetic analyzer (Applied Biosystems) with peak positions identified by using a set of X-rhodamine (ROX)-labeled MapMarker1000 molecular weight standards (BioVentures). The raw capillary electrophoresis data was processed using Attagraph software (Attagene).
For `O=C(/C=C/C=C/c1ccc2c(c1)OCO2)N1CCCCC1`, the result was inactive.

Regarding `CCCCNc1ccc(NCCCC)c2c1C(=O)c1ccccc1C2=O`, the outcome was inactive. Same read-out and setting: as for `CCc1ccc2c(c1)C(=O)c1ccccc1C2=O`, the entry is “inactive”; as for `CC(C)(C)C(=O)C=Cc1ccc(Cl)cc1`, “inactive”. On the same count and under the same terms, next, `Cc1oncc1C(=O)Nc1ccc(C(F)(F)F)cc1`: “inactive”. Take `CCCCCCOc1cc(C)c(O)c(C)c1C`: the AC50 is 16.5 µM (active). As to `CCCCCCCCc1ccc(Nc2ccc(CCCCCCCC)cc2)cc1`, the outcome was inactive. `CCOC(=O)NNc1nncc2ccccc12`: the call was inactive. The same measure, in the same setting: next, `C=CC=CC=CCCCCC`: “inactive”; `C=C(C)[C@@H]1CCC2=CCC[C@@H](C)[C@]2(C)C1`: “inactive”.

Consider `C=COCCCC`, for which the molecule was classed as inactive. With `CC(C)CCCC(C)CC=O` (stereo not given), the molecule was called inactive.

In the case of `CCCCC/C=C\CCC=O`, the molecule was classed as inactive. Turning to `O=S(=O)(O)c1ccc2cc(O)c(S(=O)(=O)O)cc2c1`, the AC50 is 120 µM (active).

Regarding `CCCCCCCCCCC=CC#N`, the molecule was classed as inactive.

`NC(=O)c1ccccc1O`: the result was inactive. Same read-out and setting: as for `CC1(C)O[C@@H]2C[C@H]3[C@@H]4C[C@H](F)C5=CC(=O)CC[C@]5(C)[C@H]4[C@@H](O)C[C@]3(C)[C@]2(C(=O)CO)O1`, the entry is “inactive”; as for `O=C(Cl)c1cc(C(=O)Cl)cc(C(=O)Cl)c1`, “inactive”. Same read-out and setting: as for `COC(=O)c1ccc2cc(C(=O)OC)ccc2c1`, the entry is “inactive”; as for `O=C1CCCN1CCO`, “inactive”; as for `CCOC(F)(F)C(F)(F)C(F)(F)C(F)(F)F`, “inactive”. The same measure, in the same setting: next, `CCOc1nc(F)cc2nc(S(=O)(=O)Nc3c(Cl)cccc3C(=O)OC)nn12`: “inactive”. `COCC(C)N` (stereo not given): the molecule was classed as inactive. The same measure, in the same setting: as for `O=C(C=Cc1ccccc1)OCc1ccccc1`, the entry is “inactive”. `CC(C)(Oc1ccc(C2CC2(Cl)Cl)cc1)C(=O)O` (stereo not given): the call was inactive. In the case of `Cc1cnc(NC(=O)C2=C(O)c3ccccc3S(=O)(=O)N2C)s1`, the result was inactive. For `S=C(NC1CCCCC1)NC1CCCCC1`, the call was inactive. On the same count and under the same terms, as for `C=C[Si](C)(C)O[Si](C)(C)C=C`, the entry is “inactive”; as for `CCN(Cc1cccc(S(=O)(=O)O)c1)c1ccc(C(=C2C=CC(=[N+](CC)Cc3cccc(S(=O)(=O)[O-])c3)C=C2)c2ccccc2)cc1`, “inactive”. As to `CC1=Nc2ccc3ccccc3c2C1(C)C`, the result was inactive. On the same count and under the same terms, as for `C=CCOc1c(Br)cc(Br)cc1Br`, the entry is “inactive”; as for `CO[Si](CCC1CCC2OC2C1)(OC)OC` (stereo not given), “inactive”; as for `Cc1cc(=O)n(-c2ccccc2)n1C`, “inactive”. The same measure, in the same setting: next, `COCc1c(C(C)C)nc(C(C)C)c(/C=C/[C@@H](O)C[C@@H](O)CC(=O)O)c1-c1ccc(F)cc1`: “inactive”; `O=C(C(Cl)Cl)N1CCOC12CCCCC2`: “inactive”; `OCCN(CCO)c1ccccc1`: “inactive”. Same read-out and setting: next, `COc1ccc(C(Cl)=C(c2ccc(OC)cc2)c2ccc(OC)cc2)cc1`: “inactive”. With `CCOC(=O)N1CCC(=C2c3ccc(Cl)cc3CCc3cccnc32)CC1`, the outcome was inactive. For the molecule `CC(C)=CCCC(C)C=O` (stereo not given), the molecule was classed as inactive. The same measure, in the same setting: next, `Cc1ccc([N+](=O)[O-])cc1S(=O)(=O)O`: “inactive”.

The values above are taken from PubChem BioAssay (EPA / NIEHS).
